# Sampled rows, rich in hits. Any-hit rate of the full collection: about 11%.
# Luciferase inh = inhibitors of firefly (Photinus pyralis) luciferase; purified P. pyralis luciferase, luminescence, biochemical; Potency, µM (highest dose often 115 µM), usual class: inhibitors; 76,000 compounds, 2.5% hits; AID 1347043; also: nearly all actives have a fitted effect of over 65% in size
# Target sequence (P08659 whole entry, looked up): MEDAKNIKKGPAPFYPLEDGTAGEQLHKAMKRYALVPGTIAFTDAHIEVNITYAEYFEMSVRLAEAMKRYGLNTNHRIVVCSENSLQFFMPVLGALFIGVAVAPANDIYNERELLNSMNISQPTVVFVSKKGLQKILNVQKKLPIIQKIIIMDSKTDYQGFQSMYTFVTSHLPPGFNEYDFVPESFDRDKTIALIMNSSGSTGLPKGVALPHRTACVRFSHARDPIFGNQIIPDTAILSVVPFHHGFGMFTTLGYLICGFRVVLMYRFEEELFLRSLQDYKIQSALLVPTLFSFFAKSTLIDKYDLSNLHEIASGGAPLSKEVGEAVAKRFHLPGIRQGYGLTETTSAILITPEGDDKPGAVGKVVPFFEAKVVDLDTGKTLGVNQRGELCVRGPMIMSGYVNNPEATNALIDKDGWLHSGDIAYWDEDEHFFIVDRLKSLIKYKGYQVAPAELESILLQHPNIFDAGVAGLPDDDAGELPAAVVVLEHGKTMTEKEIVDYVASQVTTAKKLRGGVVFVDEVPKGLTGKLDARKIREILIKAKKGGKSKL
#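 Biochemical qHTS: compound (6-point titration) added to 10uM D-luciferin plus 10uM ATP in Tris acetate pH 7.5 buffer with Mg, Tween-20 and BSA, then purified enzyme at 10nM; light output imaged.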
# HEK293 tox = cytotoxic compounds in HEK 293 cells; 94,000 compounds, 6.6% hits; HEK 293 viability, ATP luminescence (CellTiter-Glo), 48-72 h; Potency, µM (titrated, usually from 115 µM), for the others: at the highest dose activity change, negative = cytotoxicity, usual class: inhibitors; also: nearly all actives have a fitted effect of over 60% in size
#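 Pintool-delivered compounds were incubated with HEK 293 cells (250 cells/well) at 37 degree Celsius for 48 or 72 hr. ATP-dependent luminescence (CellTiter-Glo) then reported remaining viable cells.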
# hNpr1 antagonist = blocks ANP-stimulated signaling of human Npr1 receptor | HEK293 hNpr1 GloSensor cGMP, ANP-stimulated luminescence | Potency, µM (doses to about 46.3 µM), inactives show at the top dose activity change, negative = inhibition, hits mostly inhibitors | 76,000 compounds, 1.6% hits; calls by dose curve; also: nearly all actives have a fitted effect of over 60% in size
#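 HEK293 cells stably expressing human Npr1 and cGMP GloSensor pGS-40F, loaded 2 h with 2% GloSensor reagent, given compound 30 min at room temperature. Luminescence read before and 20 min after 0.1 nM hNppA.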
# NIH3T3 tox = cytotoxic compounds in NIH 3T3 cells; NIH 3T3 viability, CellTiter-Glo ATP luminescence, 48-72 h; Potency, µM (titrated, usually from 96.7 µM), inactives show at the top dose activity change, negative = cytotoxicity, actives largely listed as inhibitors; 94,000 compounds, 4.3% hits; also: nearly all actives have a fitted effect of over 55% in size
#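 First NIH 3T3 cells are plated at 400 cells/well; next compound is pinned in; then plates incubate 48 or 72 hr at 37 °C; finally CellTiter-Glo is added and luminescence read after 10 min.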
# * hit, by the source's call; i = inactive; ? = inconclusive; . = no result shown; [ ] = remark or other dose. Unless noted, calls follow the shape of the dose curve; as a rule, active = well fitted curve in the direction sought with a large enough effect; inconclusive = small, poorly fitted or top-dose-only effect, or another doubt; inactive = no such curve, though single readings can be large; an effect the other way counts as inactive or inconclusive. % is scaled to controls: 0 for no effect and ±100 for the full control effect; potency is read from the fitted curve at half-maximal effect.
SMILES,Luciferase inh,HEK293 tox,hNpr1 antagonist,NIH3T3 tox
CC(=O)N1CCc2nn(CC(=O)Nc3ccc(C(F)(F)F)cc3)c(=O)cc2C1,i,-6%,-6%,?
Cc1ccc(C2NC(=O)N(CC(=O)Nc3ccc4c(c3)OCO4)C3=C2C(=O)OC3)cc1 (stereo unspecified),i,?,2%,-26%
O=C(Nc1ccccc1)N[C@H]1CO[C@H]2[C@@H]1OC[C@H]2OC(=O)Nc1ccc(Oc2ccccc2)cc1,?,?,7.9µM*,?
O=C(NC1CCN(c2ccnc3ccnn23)C1)c1ccccc1Cl (stereo unspecified),.,?,.,-34%[138 µM]
COC1CCC12CCN(C(=O)CCc1c[nH]c3ccccc13)CC2 (stereo unspecified),.,-1%,.,-12%
COCc1ccc2c(c1)c(OC(C)(C)C(=O)N1CCN(C)CC1)nn2CCC(C)C,i,?,-1%[70.6 µM],-28%[138 µM]
O=[S+]([O-])(c1cccs1)N1CCCC2(CC(c3cccc(C(F)(F)F)c3)=NO2)C1 (stereo unspecified),.,?,.,-38%
CCOc1ccccc1C(=O)Nc1cccc(-c2nnc3n2CCCC3)c1,i,?,-2%,40µM*
CC(C)C[C@@H]1N[C@H](C(=O)NCCN(C)C)Cc2cn(CC3CC3)c3cccc1c23,i,32µM*,-1%[70.6 µM],32µM*
COc1ccc(C(=O)N[C@@H]2CN(Cc3cccc(OC)c3)CCC[C@H]2O)cc1,i,-26%[172 µM],-2%[70.6 µM],-23%[174 µM]
Cn1ccc2c(C(=O)NCc3cccnc3)nc(-c3cccc(F)c3)cc21,i,89µM*,?,?
Cn1nccc1CN1CCC2(COc3ccccc3C(=O)N2)C1 (stereo unspecified),i,89µM*,7%[70.6 µM],?
COC(=O)c1ccc2c(c1)nc1n2[C@@H](CNC(=O)c2ccc(F)cc2)COC1,i,-19%[172 µM],-1%[70.6 µM],-9%[138 µM]
O=C(Cc1cccc(Cl)c1)NC1CCCN(c2ccc3nnc(-c4ccccc4)n3n2)C1 (stereo unspecified),.,35µM*,.,35µM*
COc1ccc(CC2(CO)CCN(c3cc(OC)nc(N)n3)CC2)cc1,i,45µM*,?,-28%
O=C(CC1CCCC1)N1CCC(OC2CCN(Cc3ccccc3)CC2)CC1,i,?,5%,?
COc1ncccc1-c1nc(-c2c(C)noc2C)cc2c1cc(C)n2CCN(C)C,i,?,3%[70.6 µM],10µM*
Cc1ccc(OCc2nc(C3CN(C(=O)Cc4ccsc4)C3)no2)cc1,i,89µM*,-18%,?
COc1ccc(-c2nnc(C[C@@H]3C[C@@H](C(C)C)[C@H](CN(C)CCc4ccccn4)C=C3C)o2)cc1,i,22µM*,-8%,35µM*
COc1ccc(NC(=O)c2cc(-c3ccc[nH]3)n[nH]2)cc1F,16µM*,5%,5%,2%
Cc1cccc(CN2CCNc3cnc(Oc4ccccc4)cc3C2)c1,i,89µM*,-14%[70.6 µM],-28%[138 µM]
O=C1c2c(nc(COc3ccc4c(c3)OCO4)n2Cc2ccccc2)NCCN1CCOc1ccccc1,i,40µM*,-28%,?
COCCCNC(=O)C1CCCN1Cc1ccc(-c2cncnc2)cc1 (stereo unspecified),.,-1%,.,-22%
COCCN(C)C(=O)C1(C)CN(Cc2ccccc2)Cc2ccc(NCC(C)C)nc21 (stereo unspecified),i,79µM*,1%[70.6 µM],?
COc1cccc(-c2cccc(C(=O)N3CCN(C(=O)Nc4ccc(Cl)cc4)CC3)c2)c1,.,89µM*,.,?
SMILES,Luciferase inh,HEK293 tox,hNpr1 antagonist,NIH3T3 tox
O=C(Cc1ccc(Cl)cc1)NCCNC(=O)c1cccc(-c2ccc(C(F)(F)F)cc2)c1,.,?,.,35µM*
O=C1c2cnc(-c3cc4ccccc4o3)nc2OCCN1CC1CC1,?,?,1.4µM*,?
CC1=C[C@@H](CNC(=O)c2cnccn2)[C@H](C(C)C)C[C@H]1Cc1nnc(-c2ccccc2F)o1,i,35µM*,-22%,?
CN1CCN(c2ccc(-c3cc4c(ccn4C)c(C(=O)NCc4cccnc4)n3)cc2)CC1,?,28µM*,-4%,?
CC(C)(C)c1ccnc(N[C@H]2CO[C@H]3[C@@H]2OC[C@@H]3NS(=O)(=O)c2cccs2)n1,?,?,10µM*,79µM*
O=S(=O)(N[C@H]1CO[C@H]2[C@@H]1OC[C@@H]2n1nnnc1-c1ccc2c(c1)OCO2)c1ccc2ccccc2c1,i,-24%,-4%,?
CN1CCN(C(=O)c2ccc(-c3ccc(N4CCCCC4)nc3)cc2)CC1,22µM*,?,-2%,?
CN(Cc1cc(C[C@@H]2C[C@H](NS(C)(=O)=O)C2(C)C)no1)c1ccccc1,i,?,-10%[70.6 µM],?
O=[S+]([O-])(CCC(F)(F)F)NC1CCN(Cc2cccc(-c3cccs3)c2)CC1,.,?,.,22µM*
CC(=O)N1CCn2c(nnc2C2CCCN2Cc2cc(Cl)ccc2F)C1 (stereo unspecified),.,-7%,.,-15%
Cc1ccc(OCC(=O)N2CCC(CCOc3ccc(F)cc3)C2)cc1 (stereo unspecified),i,?,-19%,?
Cc1noc(C)c1-c1cc2cc(CO)oc2c(NC2CCN(C)CC2)n1,i,?,-22%[70.6 µM],45µM*
COc1ccc(Cl)cc1-c1ccc2c(c1)C(=O)N1CC[C@H](N)[C@H]1C(=O)N2,i,?,4%[70.6 µM],?
COc1cccc(-c2cccc(CN)c2)c1,.,-26%[172 µM],.,?
Cc1cn2nc(C(=O)NC3CCCCC3)cc2c(N2CCCC2)n1,i,-3%,10%,-7%
COC(=O)c1ccc2nc(C[C@@H]3C[C@@H](C(C)C)[C@H](CNC(=O)COCC(=O)O)C=C3C)[nH]c2c1,i,-18%,2%,-27%
CC#CCn1cc2c3c(cccc31)[C@H](CC(C)C)N[C@H](C(=O)NCCOC)C2,i,?,-11%[70.6 µM],?
O=C(C1CCCC1)N1CCC(Cc2noc(C3CCOCC3)n2)C1 (stereo unspecified),.,-22%,.,-18%
COc1cccc(-c2cccc(C(=O)N3CCCC3C(=O)NC3CCC3)c2)c1 (stereo unspecified),.,-27%,.,-29%
O=C(Cc1c[nH]c2ccccc12)NCC12CCC=C1N(CC1CC1)C(=O)CC2 (stereo unspecified),i,-8%,-15%,-17%
O=C1c2cccnc2OC2(CCCC2)CN1CCOc1ccccc1,.,?,.,-16%[46.1 µM]
c1ccc(CCCCn2ccnc2-c2cc3n(n2)CCCNC3)cc1,i,-29%,0%,?
CCCCCC(=O)Nc1nc2c(s1)C[C@@H]1[C@](C)(CO)[C@H](O)CC[C@@]1(C)[C@@H]2CC(=O)N[C@H](C)c1ccccc1,i,40µM*,1%,?
C#CCNC(=O)C1CCN(c2nccc(Nc3ccc(C)cc3)n2)CC1,.,50µM*,.,?
Cc1nc2ccc(Cl)cn2c1C(=O)NC1CCOC2(CCOCC2)C1 (stereo unspecified),i,i,5%,4%
COc1ccc(C(=O)N2CCC3(CC2)NCCc2c3[nH]c3ccccc23)cc1,i,79µM*,-3%,-34%
Cc1nn(CCC#N)c(C)c1[C@@H]1C=C[C@@H](NC(=O)Nc2ccccc2)C1,?,-3%[172 µM],3%[70.6 µM],?
CCC(C)NC(=O)N1CC(Oc2ccccc2-c2nc(-c3ccccc3)no2)C1 (stereo unspecified),?,?,-4%,35µM*

# From PubChem
